# PubChem BioAssay AID1851 (National Center for Advancing Translational Sciences (NCATS), 2009)
# Hit rate of the full screen: of about 16,000 compounds, about 2,600 (16%) were called active. Inconclusive results (about 20%) are left out. The call rests on the fitted dose curve; in most records, active means well fitted curve in the direction sought with a large enough effect; inconclusive means small, poorly fitted or top-dose-only effect, or effect the other way; inactive means no such curve, though single readings can be large or run the other way. Only a sample is shown.
# Molecular target: Cytochrome P450 2D6 (Homo sapiens) (UniProt P10635)
# Sequence (P10635 whole entry, looked up): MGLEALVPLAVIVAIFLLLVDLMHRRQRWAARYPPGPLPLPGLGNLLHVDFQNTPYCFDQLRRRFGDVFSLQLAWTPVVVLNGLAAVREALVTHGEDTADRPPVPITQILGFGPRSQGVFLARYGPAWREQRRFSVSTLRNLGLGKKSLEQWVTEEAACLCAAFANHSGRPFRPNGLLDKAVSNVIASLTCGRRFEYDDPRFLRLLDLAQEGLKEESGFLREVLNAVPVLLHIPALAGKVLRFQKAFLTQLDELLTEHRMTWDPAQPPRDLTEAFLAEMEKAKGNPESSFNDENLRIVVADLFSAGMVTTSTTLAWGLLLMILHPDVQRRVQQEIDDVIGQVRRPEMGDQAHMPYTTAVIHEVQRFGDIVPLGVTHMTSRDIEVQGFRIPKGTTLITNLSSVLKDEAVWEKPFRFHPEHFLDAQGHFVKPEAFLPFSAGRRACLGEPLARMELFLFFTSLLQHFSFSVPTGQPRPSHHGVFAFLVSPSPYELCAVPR
# Assay: Cytochrome panel assay with activity outcomes
# Conditions: recombinant CYP, pro-luciferin dealkylation, luminescence, p450-cyp2d6; series mostly up to 57.1 µM
# On the % scale 0 is the no-effect control and ±100 the full control effect.
SMILES,AC50,"activity, negative = inhibition"
CCOc1cc(NC(=O)C2CCCCC2)c(OCC)cc1NC(=O)c1ccco1,inactive,–
CCn1c(SCC(=O)OC)nnc1C1CCCCC1,inactive,–
Cc1cc(NC(=O)c2ccccc2Cl)no1,inactive,–
CC(C)Cc1ccc([C@H](C)C(=O)O)cc1,inactive,–
COc1ccc(Oc2c(Cl)cnn(-c3ccccc3)c2=O)cc1,inactive,–
COC(=O)[C@@H]1C[C@H]1[C@@H](NC(=O)c1cnccn1)c1ccccc1,inactive,–
Cc1ccc(-c2ccc(=O)n(CC(=O)NCCN(C)C)n2)cc1,inactive,–
CC(=O)OC[C@@H]1O[C@H](CCON=C(C)C)C=C[C@@H]1OC(C)=O,–,-4.81% [at 11.4 µM] (inactive)
Cc1ccn2c(NC(=O)c3ccccc3)c(-c3cccs3)nc2c1,inactive,–
Cn1cc(-c2nc3cnc(N4CCNCC4)nc3n(-c3ccccc3)c2=O)c2ccccc21,inactive,–
CCC(=O)Nc1ccc(C(=O)CSc2nnc(-c3ccc(O)cc3)n2CC2CCCO2)cc1OC (stereo unspecified),inactive,–
Cc1ccc(OC(=O)c2cccc(C(=O)Oc3ccc(C)cc3)n2)cc1,inactive,–
CC(C)Cn1c(-c2ccc(Cl)cc2)cnc1SCC(=O)N1CCOCC1,inactive,–
CCOC(=O)Cn1nc(C)n(-c2ccc(C)cc2)c1=O,inactive,–
Cc1ccc(S(=O)(=O)N[C@H]2COC(=O)[C@H](C)COC(=O)[C@H](C)NC(=O)C/C=C\[C@H]2C)cc1,–,12.2% [at 11.4 µM] (inactive)
N#Cc1ccc(-c2ccc(F)cc2)nc1Sc1ccccc1,inactive,–
COc1cccc2cc(NC(=O)C3CCCCC3)c(=O)oc12,inactive,–
Nc1cc(S(=O)(=O)O)cc2ccc(S(=O)(=O)O)cc12,–,-8.48% [at 11.4 µM] (inactive)
CN[C@@H]1[C@H](O[C@@H]2O[C@H](CO)[C@@H](N)[C@H](O)[C@@H]2O)O[C@H]2C[C@@H](N)[C@@H](O[C@H]3[C@@H](O)[C@H](O)[C@H](N)C[C@@H]3N)O[C@H]2[C@H]1O,–,5.28% [at 25.6 µM] (inactive)
CS(=O)(=O)N1CCC2(CCCN(C(=O)Nc3cccc(C#N)c3)C2)CC1,inactive,–
COc1ccccc1CN1CC[C@@]2(CCCN(S(C)(=O)=O)C2)C1,0.316 µM (active),–
O=C1OCCC1Sc1nnc(-c2ccc(O)cc2)o1 (stereo unspecified),inactive,–
O=C(Nc1ccccc1)OC[C@H](CN1CCCCC1)OC(=O)Nc1ccccc1,0.398 µM (active),–
CCc1nnc(NC(=O)CSc2ncnc3c2cnn3-c2ccc(OC)cc2)s1,inactive,–
C=CCSc1nc(Oc2ccccc2)c2sccc2n1,inactive,–
Cc1ccc(S(=O)(=O)NC(=O)Nc2ncn[nH]2)cc1,–,4.38% [at 11.4 µM] (inactive)

SMILES,AC50,"activity, negative = inhibition"
CN1CCN(c2ncc3ncc(=O)n(Cc4ccc(F)cc4)c3n2)CC1,inactive,–
Cc1ccc(C(=O)N2CCN(c3ccc(C(F)(F)F)cn3)CC2)cc1,inactive,–
COCCNC(=O)COc1ccc(OCCNC[C@@H](O)COc2ccccc2)cc1,5.01 µM (active),–
COc1ccccc1CN1CCCC2(CCN(C(=O)c3cnccn3)CC2)C1,3.98 µM (active),–
O=c1c(-c2cccs2)nc2cncnc2n1Cc1ccccc1,inactive,–
CCC(=O)Nc1nnc(C(C)(C)C)s1,inactive,–
c1ccc2[nH]c(NC3=NCCC3)nc2c1,inactive,–
CC(=O)OCC1=C(C(=O)O)N2C(=O)[C@@H](NC(=O)CSc3ccncc3)[C@@H]2SC1,inactive,–
CC1(C)CC(=O)c2cn3ncnc3nc2C1,inactive,–
COc1ccc(CNc2ncnc3ccc(-c4c(C)noc4C)cc23)c(OC)c1,15.8 µM (active),–
COc1ccc(OC(=O)c2ccncc2)cc1,inactive,–
C=CCN1C(=O)CN=C1Nc1ccccc1,inactive,–
Cc1cc(C)c(NC(=O)CS(=O)CC(=O)NCCCc2ccccc2)c(C)c1 (stereo unspecified),inactive,–
Fc1cccc(NC(=S)NCCCN2CCOCC2)c1,7.94 µM (active),–
COc1ccc(/C=C2/S/C(=N/N=C3\CC4CCC3(C)C4(C)C)NC2=O)cc1 (stereo unspecified),inactive,–
O=C(c1ccc(CN2CCc3ccccc3C2)cc1)N1CCc2ccccc2C1,2 µM (active),–
O=C(Nc1ccccc1)N1CCCC2(CCN(C(=O)c3cnccn3)CC2)C1,inactive,–
Cc1nn(Cc2ccc(Cl)cc2)c(C)c1NC(=O)Cn1nc([N+](=O)[O-])c(Cl)c1C,inactive,–
COc1c(Cl)cc(Cl)cc1CNCCNCC(C)O (stereo unspecified),1.78 µM (active),–
Cc1ccc2nc(Nc3nc(-c4ccccc4)cc(=O)[nH]3)nc(C)c2c1,inactive,–
O=C(Cc1ccc(Cl)cc1)Nc1cccc(-c2nnc(-c3ccco3)o2)c1,inactive,–
CCOC(=O)c1c(NC(=S)NC(=O)c2cnn(CC)c2)sc2c1CCC(C)C2 (stereo unspecified),inactive,–
CC(=O)N(CC(=O)O)c1ccccc1C(=O)O,inactive,–
Cc1nnc(NC(=O)CCC(=O)NCc2cccs2)s1,inactive,–
O=C1CCCc2ccccc2N1Cc1ccccc1Cl,inactive,–
Cc1cccc(NC(=O)C2(c3ccccc3)CC2(Cl)Cl)c1 (stereo unspecified),17.8 µM (active),–

SMILES,AC50,"activity, negative = inhibition"
CC(=O)c1sc(NC(=O)C(C)C)nc1C,inactive,–
O=S(=O)(c1ccccc1)N1CCC2(CC1)CN(Cc1nccs1)C2,inactive,–
CC(C)NC[C@H](O)c1ccc(NS(C)(=O)=O)cc1,inactive,–
O=C(Cc1ccccc1)N/N=C/c1cc(Br)c(Br)o1,inactive,–
CC1(C)S[C@@H]2[C@H](NC(=O)[C@H](C(=O)O)c3ccsc3)C(=O)N2[C@H]1C(=O)O,–,-1.54% [at 25.6 µM] (inactive)
CCOc1ccc(Cc2nc(C)c(CC(=O)N3CCOCC3)c(=O)[nH]2)cc1,inactive,–
Cc1cc(NC(=O)c2ccc(S(=O)(=O)N(C)C)cc2)n(-c2ccccn2)n1,inactive,–
O=C(Nn1cnc2ccccc2c1=O)c1ccc(F)cc1Cl,28.2 µM (active),–
CC(=O)NCCNc1ncncc1-c1ccc(N(C)C)cc1,inactive,–
Cc1ccc(-c2nnc(-c3ccc(NC(=O)c4cccs4)cc3)o2)cc1,inactive,–
COc1ccc(Oc2nc3ccccc3nc2C(F)(F)F)cc1,inactive,–
COc1cc(NC(=O)c2c(F)cccc2F)nc(OC)n1,inactive,–
CC[C@@H](CS(=O)(=O)O)[N+](=O)[O-],–,2.2% [at 11.4 µM] (inactive)
CCOc1cc2[nH]c(=O)n(CCCC(=O)NCc3ccc(OC)cc3)c(=O)c2cc1OCC,inactive,–
O=C(O)CONC(=O)c1cc(OCC(F)(F)F)ccc1OCC(F)(F)F,inactive,–
Cc1cccc(C)c1NC(=O)CN1CCN(CCCC(c2ccc(F)cc2)c2ccc(F)cc2)CC1,5.01 µM (active),–
COc1ccc(-c2nnc3n2N=C(C)CS3)cc1,inactive,–
COc1ccc2c(C=Nc3c(C)n(C)n(-c4ccccc4)c3=O)c(O)n(Cc3ccco3)c(=O)c2c1,inactive,–
CCCS(=O)(=O)N1CCCC(C(=O)NCCCN2CCN(c3cccc(Cl)c3)CC2)C1 (stereo unspecified),5.62 µM (active),–
CC(C)(C)c1ccc(OCC(=O)NNC(=O)Cc2cccs2)cc1,inactive,–
CCOC(=O)N1CCN(CC(=O)c2ccc3c(c2)CCN3)CC1,inactive,–
O=C(Nc1cccc(OC(=O)c2ccco2)c1)c1ccco1,inactive,–
CC(C)[C@H](CO)Nc1nc(Nc2ccc(C(=O)O)c(Cl)c2)c2ncn(C(C)C)c2n1,inactive,–
C=CC[C@@H]1C=C[C@@H](O/N=C\[C@@H](OC)[C@H](C)/C=C\CC(=O)OC)[C@@H](CO)O1,–,4.18% [at 11.4 µM] (inactive)
Cc1sc(=NC(=O)c2ccco2)n(C)c1-c1ccccc1,inactive,–
c1c[nH]c(CN2CCN(Cc3ncc[nH]3)CC2)n1,–,-3.74% [at 11.4 µM] (inactive)

SMILES,AC50,"activity, negative = inhibition"
COc1ccccc1CN1CCC2(CC1)CCN(S(=O)(=O)c1ccccc1)CC2,0.158 µM (active),–
COc1cc(NC(=S)NC(=O)c2c(OC)cccc2OC)ccc1NC(=O)c1cccs1,inactive,–
CO/N=C\c1ccc(C(=O)N2[C@H](c3ccc(C)cc3)[C@@H](C)CC[C@H]2C(=O)OC)cc1,–,16% [at 11.4 µM] (inactive)
O=C(OCC(=O)c1cccs1)c1cccc(C(=O)OCC(=O)c2cccs2)n1,4.47 µM (active),–
COc1ccc(-c2nc(C(=O)N3CCN(C)CC3)sc2-c2ccc(OC)cc2)cc1,inactive,–
O=c1c(-c2ccc(Cl)cc2)nc2cnc(N3CCNCC3)nc2n1Cc1ccc(F)cc1,inactive,–
COC(=O)c1ccc(-n2cncn2)c(F)c1,inactive,–
COc1cccc(CSCC(=O)O)c1,–,14.7% [at 11.4 µM] (inactive)
O=C(c1ccncc1)N1CCC2(CC1)CN(c1ccc(-c3ccccc3)cc1)C2,inactive,–
COC(=O)N1CCC2(CCN(C(=O)Nc3cccc(F)c3)CC2)CC1,10 µM (active),–
CC(=O)c1c(N=CN(C)C)nc(C)nc1-c1ccccc1,inactive,–
CCOC(=O)CCCN,–,5.1% [at 11.4 µM] (inactive)
CCOC(=O)N/N=C\c1ccc([N+](=O)[O-])o1,inactive,–
Cc1cc(C)c(NC(=O)C(C)Sc2nnc(-c3ccco3)n2-c2ccccc2)c(C)c1 (stereo unspecified),inactive,–
CC1=C(C(=O)Nc2ccccc2)C(c2ccco2)NC(=S)N1 (stereo unspecified),inactive,–
COc1ccc(/C=C2\N=C(SC)N(C)C2=O)cc1,inactive,–
COc1ccccc1CNCC(O)(c1ccc(Cl)cc1)c1ccc(Cl)cc1,0.316 µM (active),–
Cc1ccc(C(OC(=O)c2ccco2)C(=O)NC2CCCCC2)cc1 (stereo unspecified),inactive,–
CCOc1ccc(NC(=S)NC(=O)/C=C/c2ccc(C)cc2)c([N+](=O)[O-])c1,inactive,–
Cn1nnnc1SCc1ccc(C(=O)Nc2ccc(Br)cc2)cc1,inactive,–
[O-][N+]1(CC[N+]2([O-])CCCCC2)CCCCC1,–,3.01% [at 11.4 µM] (inactive)
O=C(NCc1cccnc1)C1COc2ccccc2O1 (stereo unspecified),inactive,–
c1csc(CNc2ncncc2-c2ccc3c(c2)OCO3)c1,10 µM (active),–
